Records with an inconclusive call do not appear. Activity calls are given as the source filed them. Calls follow the shape of the dose curve; as a rule, active = well fitted curve in the direction sought with a large enough effect; inconclusive = small, poorly fitted or top-dose-only effect, or another doubt; inactive = no such curve, though single readings can be large; an effect the other way counts as inactive or inconclusive.
Experiments:
[1] = biological target: Phospholipid hydroperoxide glutathione peroxidase GPX4 (Homo sapiens) (UniProt P36969); experiment: Primary qHTS Assay for Inhibitors of Recombinant Selenoprotein Glutathione Peroxidase 4 (GPX4) (AID 1845192); also: nearly all actives have a fitted effect of over 65% in size
Chain of Phospholipid hydroperoxide glutathione peroxidase GPX4 (Homo sapiens) (P36969 whole entry, looked up): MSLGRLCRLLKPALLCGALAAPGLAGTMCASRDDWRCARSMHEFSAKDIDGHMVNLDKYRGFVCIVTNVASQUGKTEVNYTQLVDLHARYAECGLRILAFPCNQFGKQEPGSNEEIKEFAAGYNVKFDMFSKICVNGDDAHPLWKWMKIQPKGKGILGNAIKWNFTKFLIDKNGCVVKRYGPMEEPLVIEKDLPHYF
In short: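 GR-coupled readout: 100 nM GR, 1 mM GSH, 0.5 mM NADPH; NADPH fluorescence (ex 340/em 450 nm) read at t=0 and after 15 min RT. GPX4 200 nM, preincubated 30 min with compound; substrate 0.5 mM CHP.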

[2] = biological target: Luciferin 4-monooxygenase (Photinus pyralis) (UniProt P08659); experiment: Primary firefly luciferase (FLuc) qHTS assay for identification of artifact compounds. (AID 1845220); also: nearly all actives have a fitted effect of over 60% in size
In short: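 In this counter-screen for luciferase artifacts, test compounds met substrate (10 uM each luciferin and ATP) before 10 nM enzyme started the reaction. Light output was measured 5 min later.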

[3] = Primary fluorescence-based thiol-reactive (MSTI) qHTS assay for identification of artifact compounds. (AID 1845221); also: nearly all actives have a fitted effect of over 65% in size; also: potency is read from the fitted curve at half-maximal effect;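 as to activity change, negative = thiol reactive: series mostly up to about 54 µM; thiol-reactive compounds lower the probe fluorescence signal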
In short: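 Curve-fitted percent inhibition (4-parameter Hill) derived from fluorescence, Ex 525/Em 598 nm, scaled with Acetyl-MSTI and MSTI; 1 h incubation at room temperature.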

[4] = system: Nanoluciferase (engineered Oplophorus gracilirostris luciferase); experiment: Primary Nanoluciferase (NLuc) qHTS assay for identification of artifact compounds. (AID 1845222);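 also: NLuc secreted into diluted conditioned medium of S16 cells; series mostly up to about 54 µM; 0% = DMSO and -100% = no enzyme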
In short: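 Using secreted nanoluciferase in S16 culture medium (0.22 um filtered, 1:55 dilution), compounds were preincubated 15 min at RT. Signal was generated with Nano-Glo reagent (1:100) over 5 min.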

[5] = Primary redox qHTS assay for identification of artifact compounds. (AID 1845223);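 also: 0% = DMSO and 100% = reference compound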
In short: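 Amplex Red (25 uM) and HRP (250 mU/mL) in HBSS, with compounds for 15 min, then 250 uM DTT for 30 min, room temperature, dark. Fluorescence 525/598 nm read; normalized to DMSO and 10 uM DA3003; Hill fit.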

CC1C/C=C/C=C\CCCCC(O)C/C=C/C(=O)O1 (stereo not given)
inactive: Potency [1] | Potency [2] | Potency [3] | Potency [4] | Potency [5]

C=C(C(=O)OC)C1CCC2(C)C(O[C@@H]3O[C@H](CO)[C@@H](O)[C@H](O)[C@H]3O)CC(=O)C(C)C2C1O (stereo not given in full)
active: Potency [3] 4.12 µM
inactive: Potency [1] | Potency [2] | Potency [4] | Potency [5]

C[C@@H]1O[C@@H](O[C@H]2[C@H](O[C@H]3CC[C@@]4(C)C(CC[C@]5(C)C4CC=C4[C@@H]6CC(C)(C)CC[C@]6(C(=O)O)CC[C@]45C)[C@]3(C)CO)OC[C@H](O)[C@@H]2O)[C@H](O)[C@H](O[C@@H]2OC[C@@H](O)[C@H](O)[C@H]2O)[C@H]1O (stereo not given in full)
inactive: Potency [1] | outcome [2] inactive [at 11.6 µM] | activity change, negative = thiol reactive [3] 366% [at 11.5 µM] | activity, negative = inhibition [4] 0.957% [at 11.6 µM] | redox activity (% of DA3003) [5] 0.416% [at 11.5 µM]

N[C@H]1C[C@H]1c1ccc(-c2cccc(O)c2)cc1
inactive: Potency [1] | Potency [2] | Potency [3] | Potency [4] | Potency [5]

CCC(NC(=O)CC(NC(=O)C(CO)NC(=O)C(CC)NC(=O)c1ccc[nH]1)c1ccccc1)C(=O)O (stereo not given)
inactive: Potency [1] | Potency [2] | Potency [3] | Potency [4] | Potency [5]

C[C@@H]1O[C@@H](OC[C@H]2O[C@@H](OCCc3ccccc3)[C@H](O)[C@@H](O)[C@@H]2O)[C@H](O)[C@H](O)[C@H]1O
active: Potency [3] 2.6 µM
inactive: Potency [1] | Potency [2] | Potency [4] | Potency [5]

COc1ccc([C@@H]2N[C@H](C(=O)O)Cc3c2[nH]c2ccccc32)cc1CN1CCN(c2ccccc2F)CC1
inactive: Potency [1] | Potency [2] | Potency [3] | Potency [4] | Potency [5]

— PubChem BioAssay (NCATS)
